Reference: PubChem BioAssay (Tox21)
Records with an inconclusive call do not appear. Unmarked numbers belong to inactive results. Active and inactive are the calls of the source. Calls come from the whole dose curve. Starred links: 1 amine or outer side, 2 acyl side, 3 side chain; linkers in the order of their positions; H or OH if unused. Positions of bridges follow the written chain, without caps; N, C: chain ends. Non-standard residues stand in square brackets, D forms with d. Residues, ends and D or L forms follow the SMILES beside them. *: point of attachment. X5 = NC1=N[C@@H]([C@H](N[*:1])C(=O)[*:2])C[C@H](O)N1; ΔAla(Z-3-ureido) = NC(=O)N/C=C(\N)C(=O)O; β3hOrn = NCCC[C@H](N)CC(=O)*; Orn = NCCC[C@H](N)C(=O)O; Dap = NC[C@H](N)C(=O)O; Mpa = O=C(O)CCS

Test: qHTS assay for small molecules that induce genotoxicity in human embryonic kidney cells expressing luciferase-tagged ATAD5 - cell viability (AID 651634); note: nearly all actives have a fitted effect of over 25% in size
Details: HEK293T ATAD5-luc cells viability, CellTiter-Fluor, 15.5 h; series mostly up to 83.3 µM; activity, negative = cytotoxicity: at the top concentration
In short: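 Cells (HEK293T, luciferase-tagged ATAD5) are seeded at 2,000 per well, dosed with compound or DMSO vehicle, and incubated 15.5 hr at 37C and 5% CO2. CellTiter-Fluor is added for 30 min before fluorescence is measured.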
% is set by controls: 0 for no effect and ±100 for the full control effect.

With `COCC1=C(C(=O)OC(C)OC(=O)OC(C)C)N2C(=O)[C@@H](NC(=O)/C(=N\OC)c3csc(N)n3)[C@H]2SC1` (some centres undefined) the Potency was “inactive”.
For `CO[C@@H]1[C@@H](O[C@@H]2O[C@H](C)[C@@H](O[C@H]3C[C@@](C)(O)[C@@H](OC(=O)CC(C)C)[C@H](C)O3)[C@H](N(C)C)[C@H]2O)[C@@H](CC=O)C[C@@H](C)[C@@H](O)/C=C/C=C/C[C@@H](C)OC(=O)C[C@H]1O`, the Potency was “inactive”.

In order of rising “activity, negative = cytotoxicity” value:
1. CC(C)CN(C[C@@H](O)[C@H](Cc1ccccc1)NC(=O)O[C@@H]1CCOC1)S(=O)(=O)c1ccc(N)cc1  -18.1%
2. C=C1/C(=C\C=C2/CCC[C@]3(C)[C@@H]([C@H](C)OCCC(C)(C)O)CC[C@@H]23)C[C@@H](O)C[C@@H]1O  -17.4%
3. CCOC(=O)COc1ccc2c(C)c(CCN(CC)CC)c(=O)oc2c1  -15.2%
4. CC1CC(OC(=O)C(O)c2ccccc2)CC(C)(C)C1 (centres undefined)  -14.7%
5. CN1[C@@H]2CCC[C@H]1CC(NC(=O)c1nn(C)c3ccccc13)C2 (some centres undefined)  -11%
6. CCC(c1ccccc1)c1noc(CCN(CC)CC)n1 (centres undefined)  -10.3%
7. NCCC[C@H](N)C(=O)O  -8.5%
8. CC1(C)S[C@@H]2[C@H](NC(=O)Cc3ccccc3)C(=O)N2[C@H]1C(=O)O  -7.04%
9. OC(CN1CCCCC1)c1cc(-c2ccccc2)on1 (centres undefined)  -6.11%
10. NC(=O)Oc1ccc(Cc2ccccc2)cc1  -3.4%
11. CCCCOC(=O)C(=O)Nc1cccc(-c2nn[nH]n2)c1  -3.31%
12. O=C(O)[C@H](CC(=O)N1C[C@H]2CCCC[C@H]2C1)Cc1ccccc1  -2.57%
13. N[C@@H](C(=O)N[C@@H]1C(=O)N2C(C(=O)O)=C(CSc3cn[nH]n3)CS[C@H]12)c1ccc(O)cc1  -2.03%
14. OC[C@@H](O)C(O)[C@H](O)CO  -1.57%
15. C[C@H]1C[C@H]2[C@@H]3CCC4=CC(=O)C=C[C@]4(C)[C@@]3(F)[C@@H](O)C[C@]2(C)[C@@]1(O)C(=O)CCl  2.95%
16. N=C(N)c1ccc(OCCCOc2ccc(C(=N)N)cc2Br)c(Br)c1  5.25%
17. CCOC(=O)[C@H](CCc1ccccc1)N[C@H]1CCCN2CCC[C@@H](C(=O)O)N2C1=O  6.57%
18. CCCCCCCCCCCCCCCCCCCCCC(=O)Nc1ccn([C@@H]2O[C@H](CO)[C@@H](O)[C@@H]2O)c(=O)n1  7.1%
19. CC#CCC(C)[C@H](O)/C=C/[C@@H]1[C@H]2C/C(=C/CCCC(=O)O)C[C@H]2C[C@H]1O (some centres undefined)  7.12%
20. OCC(O)COc1ccc(Cl)cc1 (centres undefined)  8.22%
21. COc1ccc2c(=O)c(C)c(-c3ccccc3)oc2c1CN(C)C  9.03%
22. CCOc1ccc(C[C@H]2NC(=O)CCSSC[C@@H](C(=O)N3CCC[C@H]3C(=O)N[C@@H](CCCN)C(=O)NCC(N)=O)NC(=O)[C@H](CC(N)=O)NC(=O)[C@H]([C@@H](C)O)NC(=O)[C@H]([C@@H](C)CC)NC2=O)cc1 ([Mpa][dY](Et)ITNCP[Orn]G-NH2; disulfide 1-6)  9.15%
23. Cn1nnnc1SCC1=C(C(=O)O)N2C(=O)[C@@H](NC(=O)[C@H](OC=O)c3ccccc3)[C@H]2SC1  10.1%
24. CCCCCCCCCCCCCCCC(=O)OC[C@@H](NC(=O)C(Cl)Cl)[C@H](O)c1ccc([N+](=O)[O-])cc1  10.5%
25. O=P(O)(O)C(Sc1ccc(Cl)cc1)P(=O)(O)O  11.1%
26. CC(C)(C)CC(=O)OCC(=O)[C@@]12OC(C)(C)O[C@@H]1C[C@H]1[C@@H]3CCC4=CC(=O)C=C[C@]4(C)[C@@]3(F)[C@@H](O)C[C@@]12C  11.3%
27. CC(=O)O[C@H]1C[C@@H]2CC[C@@H]3[C@H](CC[C@@]4(C)[C@H]3C[C@H](N3CC[N+](C)(C)CC3)[C@@H]4OC(C)=O)[C@@]2(C)C[C@@H]1N1CC[N+](C)(C)CC1  11.4%
28. O=P(O)(O)C(O)(Cc1cnc2ccccn12)P(=O)(O)O  12.5%
29. O=S(O)CNc1ccc(S(=O)(=O)c2ccc(NCS(=O)O)cc2)cc1  13.2%
30. CCCC(CCC)C(N)=O  16.3%
31. CCCCCCCCCCCCCCCCCC(=O)OCCO  18.9%
32. O=C(CCCN1CCC(C(=O)c2ccc(F)cc2)CC1)c1ccc(F)cc1  19.4%
33. CS(=O)(=O)NC(=O)CCC/C=C\C[C@H]1C(=O)C[C@@H](O)[C@@H]1/C=C/[C@H](O)COc1ccccc1  20.2%
34. O.O=C([O-])CC([S-])C(=O)[O-].[Au+].[Na+].[Na+] (centres undefined)  21.4%
35. NCCC[C@H](N)CC(=O)N[C@H]1CNC(=O)[C@H]([C@H]2C[C@H](O)NC(N)=N2)NC(=O)/C(=C/NC(N)=O)NC(=O)[C@H](CO)NC(=O)[C@H](CO)NC1=O (β3hOrn-[Dap]SS[ΔAla(Z-3-ureido)][X5]; lactam 1-C)  22.9%
36. C=CCN1CCCC1CNC(=O)c1cc(S(N)(=O)=O)cc(OC)c1OC (centres undefined)  31.2%

For `COC(=O)[C@H]1[C@H]2C[C@@H]3c4[nH]c5cc(OC)ccc5c4CCN3C[C@H]2C[C@@H](OC(=O)/C=C/c2cc(OC)c(OC)c(OC)c2)[C@@H]1OC`, the “activity, negative = cytotoxicity” value was 23.9% [at 39.1 µM].
